# NS1 inh: influenza NS1 inhibition | Potency, µM (titrated, usually from 46.1 µM), for inactives: at the highest dose activity, positive = more growth | 0.4% of 270,000 active; also: actives are rising curves; nearly all actives have a fitted effect of over 50% in size
#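 Read-out: OD600 growth recovery of NS1-expressing budding yeast. Cells grown overnight at 30C in -URA glucose medium, washed, resuspended and diluted 1:100 in 2% galactose assay medium, pH 6.0. Same strain lacking NS1 served as positive control.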
# Pf growth 96h: P. falciparum growth inhibition at 96 hour, primary screen for plastid delayed-death inhibitors | P. falciparum luciferase reporter growth, 96 h | Potency, µM (doses to about 28.7 µM), for the others: at the top dose activity change, negative = inhibition, hits mostly inhibitors | 6.9% of 320,000 active | AID 504834; active = well fitted inhibition curve with a large enough effect; inconclusive = small, poorly fitted or top-dose-only effect, or another doubt; inactive = no such curve, though single readings can be large or run the other way; also: % is scaled to controls: 0 for no effect and ±100 for the full control effect
#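 Erythrocytes infected with luciferase-expressing P. falciparum were dispensed at 2% hematocrit and 0.05% parasitemia (final), then incubated with compounds 96 hours at 37 C in 5% CO2. Luminescence after detection reagent addition reported growth.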
# SARS PLP yeast: SARS-CoV PLP inhibition in yeast; S. cerevisiae expressing SARS-CoV PLpro, growth rescue; Potency, µM (doses to about 32.9 µM), without a hit: top-dose activity, positive = growth rescue, most hits filed as activators; 0.19% of 330,000 active; AID 485353; also: 0% is about no effect; nearly all actives have a fitted effect of over 55% in size
# Pf growth 48h: P. falciparum growth inhibition at 48 hours (one generation). P. falciparum luciferase growth in erythrocytes, 48 h. Potency, µM (titrated, usually from 28.7 µM), inactives show top-dose activity change, negative = inhibition, most hits filed as inhibitors. 5.9% of 310,000 active; active = well fitted inhibition curve with a large enough effect; inconclusive = small, poorly fitted or top-dose-only effect, or another doubt; inactive = no such curve, though single readings can be large or run the other way; also: % is scaled to controls: 0 for no effect and ±100 for the full control effect
#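 Parasite viability was followed by luminescence of a genomically integrated firefly luciferase. Cultures held 0.1% parasitemia at 2% hematocrit (final), incubated under 5% CO2 at 37 C.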
# * = called active by the depositor; ? = inconclusive; . = no result shown. Shown are actives, neighbours in structure and some others; about 10% of the full set was active somewhere. Unless noted, calls follow the shape of the full dose curve. Potency is read from the fitted curve at half-maximal effect.
SMILES,NS1 inh,Pf growth 96h,SARS PLP yeast,Pf growth 48h
COc1ccc(OC)c(Nc2nc(NCCO)c3ccccc3n2)c1,-5%,?,-1%,2.1µM*
COCCn1c(CN2CCN(c3ccccc3)CC2)nc2c1c(=O)n(C)c(=O)n2C,-6%,.,.,.
COc1ccc(/C=C(\C#N)c2n[nH]c(Cn3cncn3)n2)cc1,7%,4%,2%,11%
CCOC(=O)/C(C#N)=C/c1c(N2CCN(c3ccccc3)CC2)nc2c(C)cccn2c1=O,-5%,?,2%,?
O=C(Nc1cccc(C(F)(F)F)c1)c1csc(-c2ccncc2)n1,5%,?,-3%,?
Cc1cccc(/C=C2/S/C(=N/N=C3\CC4CCC3(C)C4(C)C)NC2=O)c1 (configuration not stated),16%,8.3µM*,-22%,?
CCN=C=NCCCN(C)C,3%,.,.,.
O=C(CSc1nc(SCC(=O)NCc2ccccc2)n(-c2ccccc2)n1)NCc1ccccc1,-12%,9.3µM*,4%,.
COc1cc(OC)cc(-c2c(-c3ccc(F)cc3)c3cc(-c4cnc(OC)nc4)ccc3n2C)c1,.,4.7µM*,-2%,4.1µM*
Cc1cc(O)c(C(C)C)cc1CN1CCCCC1,0%,.,.,.
Cc1ccc(S(=O)(=O)N2CCOCC2)cc1C(=O)NCC1CCCCC1,.,?,-2%,?
Cc1cc(CN2CCN(CC(=O)Nc3cc(Cl)ccc3-n3cncn3)CC2)no1,.,2.1µM*,1%,2.1µM*
Cc1c(/C=N\NC(=O)C2COc3ccccc3O2)c2ccccc2n1C (configuration not stated),-38%,?,-32%,-13%
Cc1ccnc(NC(=O)Nc2ccc3c(c2)N(C)C(=O)CS3)c1,?,13µM*,17%,100%
CC(C)Oc1ccc(C(=O)Nc2ccc(N3CCN(C(=O)c4ccco4)CC3)cc2)cc1,12%,?,2%,?
CCC(C)Nc1nc(-c2ccccn2)nc2ccccc12 (configuration not stated),-3%,0.93µM*,0%,.
Cc1ccc(N2CC(C(=O)Nc3cccc(C(=O)NC4CC4)c3)CC2=O)cc1 (configuration not stated),.,?,-6%,14%
Cc1cc(NCCCn2ccnc2)n2nc(C)c(-c3ccccc3)c2n1,-3%,12µM*,4%,.
O=C1C=C(c2cc(F)ccc2F)C[C@@H](c2ccc(F)cc2)C1,.,?,-17%,2.3µM*
CN(C)NC(=S)NC(=O)C12CC3CC(CC(C3)C1)C2,.,?,4%,?
O=C(NCc1ccco1)C(c1ccccc1)N(C(=O)Cc1cccs1)c1ccccc1F (configuration not stated),18%,?,-3%,-16%
COc1ccc(C(c2nnnn2CC2CCCO2)N2CCN(c3ccccc3)CC2)cc1 (configuration not stated),-10%,34%,-8%,?
O=C(CCc1ccccc1)NCc1ccncc1,9%,3.7µM*,-2%,10%
Cc1cc(C)cc(NC(=O)COc2ccc(C(=S)N3CCOCC3)cc2)c1,.,7%,1%,?
O=C(N/N=C/c1ccc(F)cc1)c1ccc(OCc2ccccc2)cc1,9%,3%,0%,?
SMILES,NS1 inh,Pf growth 96h,SARS PLP yeast,Pf growth 48h
COc1cc2c(cc1OC)[C@]13CC[N@+]4(C)CC5=CCO[C@H]6CC(=O)N2[C@@H]1C6[C@@H]5C[C@]34O (some centres not stated),4%,.,.,.
O=C(CN1C(=O)NC2(CCc3ccccc32)C1=O)NCCc1ccccc1 (configuration not stated),.,-9%,-3%,-4%
O=C(CN(C(=O)CCC(=O)Nc1nccs1)c1ccccc1F)NCCc1ccccc1,-7%,?,1%,-19%
O=C(CSC1=NCCS1)c1ccc(Cl)cc1,.,?,-23%,10µM*
COc1cc(/C=C/C(=O)OCC(=O)Nc2nnc(-c3ccccc3)o2)cc(OC)c1OC,.,?,4%,14%
COCCNC(=O)C(c1cccc(OC)c1)N(Cc1cccs1)C(=O)Cn1nnc2ccccc21 (configuration not stated),-6%,33%,8%,-25%
CC(C(Sc1ccccc1N)c1ccccc1)[N+](=O)[O-] (configuration not stated),-34%,0%,-21%,2.6µM*
CCOC(=O)C(C)Sc1nnc(Cc2cc(=O)[nH]c(=O)[nH]2)n1-c1ccc(Cl)cc1 (configuration not stated),1%,-1%,11%,3%
COc1ccc(N2C(=O)CC(N(Cc3ccco3)C(=O)CCC(=O)O)C2=O)cc1 (configuration not stated),5%,-29%,2%,17%
COc1cccc(NC(=O)c2ccc(-n3cnnn3)cc2)c1,1%,4.1µM*,-2%,18%
CC(Cc1ccccn1)NC(=O)CCc1nnc(C2CCCCC2)o1 (configuration not stated),-1%,13µM*,0%,0%
CCc1cccc(NS(=O)(=O)c2c(C)n[nH]c2C)c1,9%,13µM*,-3%,?
CCn1cc(C(=O)NC(C)C)c(=O)c2cc(F)c(N3CCN(C(=O)c4ccco4)CC3)cc21,-2%,5.9µM*,3%,5.2µM*
CCOc1nc(N=C(N)N)nc2c(C)cccc12,12%,0.59µM*,1%,8.3µM*
Cc1ccc(C(=O)N(CCC2=CCCCC2)c2c(N)n(Cc3ccccc3)c(=O)[nH]c2=O)o1,.,9%,7%,?
CC(/C=N/NC(=O)c1cc(-c2cccn2C)n[nH]1)=C\c1ccccc1,8%,?,-2%,?
Cc1cc2c(c(=O)n1CCN(C)C)C(c1ccc(Cl)cc1)C(C#N)=C(N)O2 (configuration not stated),4%,?,3%,-22%
COCCn1c(SCC(=O)Nc2ccccc2)nc2c1c(=O)[nH]c(=O)n2C,?,33%,-16%,-20%
CC(=O)Nc1ccc(NC(=O)C(C)NC(C)c2cccc3ccccc23)cc1 (configuration not stated),-13%,-13%,2%,-13%
CC(C)(C)Nc1nc(Cl)nc(NC(C)(C)C)n1,0%,15µM*,19%,0%

# Screens deposited in PubChem BioAssay by National Center for Advancing Translational Sciences (NCATS).
